This passage reports growth inhibition, inhibition and outcome results from PubChem BioAssay.

Values without a mark were called inactive. For some of these results: Potency and affinity values are given separately. Calls of active or inactive are those of the source. Unless noted, how the calls were made is not given here.

Assay [1] in a line: antimalarial activity against Dd2 strain (AID 2302;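 active means growth inhibition above 50% at the single 2 µM test dose, taken to imply half-maximal potency below 2 µM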;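 further: 0% = DMSO untreated growth and 100% = chloroquine plus artemisinin killed control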). The note with it: P. falciparum Dd2 in RBCs, LDH growth readout, 72 h; at 2 µM; active compounds read high.
The nature of assay [2]: HepG2 cytotoxicity, primary screen, cytotoxicity control for P. falciparum antimalarial project, cell-based, ATP luminescence (AID 2303;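 active means inhibition above 50%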;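 further: 0% = DMSO wells and 100% = digitonin-killed cells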). The note with it: HepG2 viability, 24-48 h, at 10 µM, active compounds read high.
The target in assay [3] is L-lactate dehydrogenase (Plasmodium falciparum (isolate CDC / Honduras)) (UniProt Q27743). Description: PfLDH activity inhibition – cell lysate, 3D7 strain, counter-screen for P. falciparum growth inhibition project (AID 2304).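 Further: 0% = vehicle and 100% = reference inhibitor.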 The note with it: P. falciparum 3D7 crude extract, LDH APAD/NBT absorbance; at 2 µM; active compounds read high. Background: The purpose of a counterscreen is to sort out artefacts and off-target activity.

A short description of assay [4]: inhibition of 3D7 malaria parasite growth – strain 3D7 (AID 2306).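 Further: 0% = DMSO wells and 100% = chloroquine plus artemisinin control wells.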 The note with it: P. falciparum 3D7 erythrocytic growth, LDH absorbance, 72 h; at 2 µM; active compounds read high.
Assay [5] deals with Calcium-dependent protein kinase 1 (Plasmodium falciparum (isolate 3D7)) (UniProt P62344). Description: PfCDPK1 kinase inhibitors, biochemical, TCAMS library (AID 1159585; cut-off not given, nearly all actives have IC50 up to about 0.98 µM;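 further: inhibitors leave more ATP so luminescence rises with inhibition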). The note with it: recombinant PfCDPK1, Kinase-Glo ATP depletion luminescence. For orientation: In Kinase-Glo more light means more ATP remaining.
Assay [6] addresses Plasmodium falciparum protein kinase 6 (PK6, PF3D7_1337100) (UniProt Q8IDW1). The experiment in a line: PfPK6 kinase inhibitors, biochemical, TCAMS library (AID 1159586). The note with it: recombinant PfPK6, Kinase-Glo ATP depletion luminescence.
For assay [7], the target named is Protein kinase 7 (PK7), Plasmodium falciparum 3D7 (PF3D7_0213400) (UniProt Q7YTF7). The experiment in a line: inhibition of Plasmodium PK7 catalytic activity – biochemical, TCAMS antimalarial set, Kinase-Glo luminescence (AID 1159587). The note with it: recombinant PfPK7, Kinase-Glo ATP depletion luminescence.
Assay [8] has as its target Calcium-dependent protein kinase 4 (Plasmodium falciparum (isolate 3D7)) (UniProt Q8IBS5). Description: PfCDPK4 kinase inhibitors, biochemical, TCAMS library (AID 1159588; cut-off not given, nearly all actives have IC50 up to about 0.91 µM). The note with it: recombinant PfCDPK4, Kinase-Glo ATP depletion luminescence.

Sequence of Calcium-dependent protein kinase 4 (Plasmodium falciparum (isolate 3D7)) (Q8IBS5 whole entry, looked up): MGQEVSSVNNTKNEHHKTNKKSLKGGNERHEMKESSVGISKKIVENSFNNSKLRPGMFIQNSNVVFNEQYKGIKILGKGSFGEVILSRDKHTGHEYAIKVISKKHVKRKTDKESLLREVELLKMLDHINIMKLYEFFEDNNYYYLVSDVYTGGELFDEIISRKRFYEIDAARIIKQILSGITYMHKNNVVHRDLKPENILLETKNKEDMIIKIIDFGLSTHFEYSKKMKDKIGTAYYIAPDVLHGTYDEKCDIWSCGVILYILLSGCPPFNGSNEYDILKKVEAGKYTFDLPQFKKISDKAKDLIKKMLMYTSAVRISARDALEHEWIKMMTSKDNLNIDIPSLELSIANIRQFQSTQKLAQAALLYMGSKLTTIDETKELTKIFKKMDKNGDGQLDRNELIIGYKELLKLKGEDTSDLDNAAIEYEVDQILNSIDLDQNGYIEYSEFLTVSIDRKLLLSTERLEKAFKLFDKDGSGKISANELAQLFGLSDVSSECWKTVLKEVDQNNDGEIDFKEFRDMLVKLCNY
Sequence of L-lactate dehydrogenase (Plasmodium falciparum (isolate CDC / Honduras)) (Q27743 whole entry, looked up): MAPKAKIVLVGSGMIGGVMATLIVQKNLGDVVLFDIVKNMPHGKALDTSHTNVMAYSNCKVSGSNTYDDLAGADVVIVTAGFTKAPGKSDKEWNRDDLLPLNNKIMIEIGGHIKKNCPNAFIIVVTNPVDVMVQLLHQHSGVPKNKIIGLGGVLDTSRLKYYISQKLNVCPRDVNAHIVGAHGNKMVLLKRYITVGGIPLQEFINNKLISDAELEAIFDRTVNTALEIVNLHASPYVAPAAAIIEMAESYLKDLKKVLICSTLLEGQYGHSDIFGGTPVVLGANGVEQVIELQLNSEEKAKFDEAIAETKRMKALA
Sequence of Calcium-dependent protein kinase 1 (Plasmodium falciparum (isolate 3D7)) (P62344 whole entry, looked up): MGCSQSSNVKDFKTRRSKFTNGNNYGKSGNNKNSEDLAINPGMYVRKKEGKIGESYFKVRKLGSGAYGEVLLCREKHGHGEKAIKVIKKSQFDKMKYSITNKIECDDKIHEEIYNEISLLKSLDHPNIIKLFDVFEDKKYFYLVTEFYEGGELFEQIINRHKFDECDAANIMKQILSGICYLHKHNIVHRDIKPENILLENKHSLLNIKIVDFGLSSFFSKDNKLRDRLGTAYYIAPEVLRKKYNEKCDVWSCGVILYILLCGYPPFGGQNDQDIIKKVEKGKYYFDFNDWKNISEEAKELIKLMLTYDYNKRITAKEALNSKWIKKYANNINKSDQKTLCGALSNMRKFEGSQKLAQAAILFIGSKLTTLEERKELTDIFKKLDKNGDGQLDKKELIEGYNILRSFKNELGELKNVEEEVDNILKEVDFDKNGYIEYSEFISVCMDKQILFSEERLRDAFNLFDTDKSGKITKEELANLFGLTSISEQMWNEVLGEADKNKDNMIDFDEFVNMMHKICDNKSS
Sequence of Plasmodium falciparum protein kinase 6 (PK6, PF3D7_1337100) (Q8IDW1 1-305): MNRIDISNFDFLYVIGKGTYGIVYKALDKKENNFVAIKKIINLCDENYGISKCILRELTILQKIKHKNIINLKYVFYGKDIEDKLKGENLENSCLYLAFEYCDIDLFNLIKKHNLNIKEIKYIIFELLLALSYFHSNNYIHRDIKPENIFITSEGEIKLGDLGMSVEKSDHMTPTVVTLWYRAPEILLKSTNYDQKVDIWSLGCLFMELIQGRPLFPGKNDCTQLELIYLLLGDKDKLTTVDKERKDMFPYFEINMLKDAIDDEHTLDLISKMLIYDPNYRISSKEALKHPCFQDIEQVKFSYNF
Sequence of Protein kinase 7 (PK7), Plasmodium falciparum 3D7 (PF3D7_0213400) (Q7YTF7 1-343): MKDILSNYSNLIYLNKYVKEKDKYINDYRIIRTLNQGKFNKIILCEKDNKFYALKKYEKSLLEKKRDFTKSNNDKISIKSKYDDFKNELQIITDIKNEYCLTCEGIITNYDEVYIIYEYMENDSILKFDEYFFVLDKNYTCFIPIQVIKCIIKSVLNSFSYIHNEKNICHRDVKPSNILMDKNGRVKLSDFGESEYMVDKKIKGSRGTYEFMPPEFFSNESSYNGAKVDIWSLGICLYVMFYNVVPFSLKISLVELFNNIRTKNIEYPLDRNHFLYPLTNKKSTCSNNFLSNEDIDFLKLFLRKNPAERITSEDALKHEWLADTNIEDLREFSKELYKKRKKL

Consider `O=C(Nc1cccc(CN2CCN(C(=O)c3ccccc3)CC2)c1)c1ccco1`, for which the growth inhibition was 42% in assay [1] and 95% (active) in assay [4]. Further, the inhibition (in general, the relative decrease from the control value, in per cent) in assay [2] is 6%; in assay [3], -2%. The result in assay [5], in assay [6], in assay [7] and in assay [8] was inactive.

`Cc1ccc(N2C(=O)C3C(C2=O)[C@]2(c4ccccc4)C(=O)[C@@]3(c3ccccc3)C(c3ccccc3)=C2c2ccccc2)cc1` (stereo not given in full): the growth inhibition was 96% (active) in assay [1] and 92% (active) in assay [4]. The results for the inhibition in assay [2] and in assay [3] were 17% and -2%, respectively. Also, the result in assay [5], in assay [6], in assay [7] and in assay [8] was inactive.

As to `CC(C)Cc1cn(-c2nc(-c3nc4ccccc4[nH]3)cs2)c2ccncc12`, the growth inhibition is 99% (active) in assay [1] and 102% (active) in assay [4]. The inhibition in assay [2] was 34%; in assay [3], -2%. Moreover, the result in assay [5], in assay [6], in assay [7] and in assay [8] was inactive.

In the case of `O=[N+]([O-])c1ccc(CNCCCCCCNCc2ccc([N+](=O)[O-])c3ccccc23)c2ccccc12`, the growth inhibition in assay [1] was 98% (active); in assay [4], 102% (active). Further, the figures for the inhibition in assay [2] and in assay [3] were 88% (active) and 0%, respectively. Further, the result in assay [5], in assay [6], in assay [7] and in assay [8] was inactive.

Take `CN1CCN(Cc2ccc(-c3cccc(-c4nc5ccccc5[nH]4)c3)cc2)CC1`: the results for the growth inhibition in assay [1] and in assay [4] were 6% and 93% (active), respectively. Further, the results for the inhibition in assay [2] and in assay [3] were 21% and 3%, respectively. Moreover, the outcome in assay [5], in assay [6], in assay [7] and in assay [8] was inactive.

`Nc1c(I)cc(C(=O)Nc2ccc3nc4c(c(N)c3c2)CCCC4)cc1I`: the results for the growth inhibition in assay [1] and in assay [4] were 99% (active) and 100% (active), respectively. Moreover, the values for the inhibition in assay [2] and in assay [3] were 40% and 2%, respectively. In addition, the result in assay [5], in assay [6], in assay [7] and in assay [8] was inactive.

Regarding `CN(C)CCCN1CCN(C(=O)c2cccc(-c3noc(C(F)(F)F)n3)c2)CC1`, the growth inhibition is 60% (active) in assay [1] and 92% (active) in assay [4]. For the same compound, the inhibition in assay [2] was -7%; in assay [3], -4%. Besides, the result in assay [5], in assay [6], in assay [7] and in assay [8] was inactive.

As to `O=[N+]([O-])c1cnc(Nc2ccccc2O)nc1Nc1ccccc1O`, the growth inhibition was 80% (active) in assay [1] and 98% (active) in assay [4]. Further, the figures for the inhibition in assay [2] and in assay [3] were 24% and -3%, respectively. In addition, the outcome in assay [5], in assay [6], in assay [7] and in assay [8] was inactive.

For the compound `COc1ccc2nccc([C@@H](O)CN3CCC(NCc4ccc5nc[nH]c(=O)c5c4)CC3)c2c1`, the results for the growth inhibition in assay [1] and in assay [4] were 4% and 99% (active), respectively. Also, the inhibition in assay [2] was 12%; in assay [3], -13%. Besides, the result in assay [5], in assay [6], in assay [7] and in assay [8] was inactive.

Regarding `COC(=O)Cn1c(C2CCN(CC3CCN(C(=O)/C=C/c4ccc(Cl)c(Cl)c4)CC3)CC2)nc2ccccc21`, the values for the growth inhibition in assay [1] and in assay [4] were 2% and 86% (active), respectively. For the same compound, the inhibition in assay [2] was 19%; in assay [3], -1%. Further, the outcome in assay [5], in assay [6], in assay [7] and in assay [8] was inactive.

Take `CC(C)Cn1cc(C2CCN(CCN3CCC(CNC(=O)c4ccc(NC(=O)c5ccc(Cl)cc5)cc4)CC3)CC2)c2ccccc21`: the values for the growth inhibition in assay [1] and in assay [4] were 99% (active) and 101% (active), respectively. Besides, the inhibition in assay [2] was 28%; in assay [3], -2%. Further, the outcome in assay [5], in assay [6], in assay [7] and in assay [8] was inactive.

Turning to `Cc1cc(C)nc(-n2[nH]c(C)c(Cc3ccc(C(C)(C)C)cc3)c2=O)n1`, the results for the growth inhibition in assay [1] and in assay [4] were 61% (active) and 88% (active), respectively. Further, the results for the inhibition in assay [2] and in assay [3] were -9% and -1%, respectively. The outcome in assay [5], in assay [6], in assay [7] and in assay [8] was inactive.

With `O=C(/C=C/c1cccc(Cl)c1)Nc1ccc2nc(CN3CCCC3)ccc2c1`, the values for the growth inhibition in assay [1] and in assay [4] were 42% and 99% (active), respectively. Further, the inhibition in assay [2] is 47%; in assay [3], 4%. In addition, the outcome in assay [5], in assay [6], in assay [7] and in assay [8] was inactive.

Regarding `CCCC(C)NC(=O)/C=C/c1ccccc1-c1cccc(OC)c1` (stereo not given), the growth inhibition in assay [1] was 59% (active); in assay [4], 87% (active). Also, the inhibition was 0% in assay [2] and 3% in assay [3]. Moreover, the outcome in assay [5], in assay [6], in assay [7] and in assay [8] was inactive.

On to `CCCCCCCN1CC[C@H](NC(=O)Nc2ccnc3ccc(OC)cc23)[C@H](CO)C1`, for which the growth inhibition was 69% (active) in assay [1] and 94% (active) in assay [4]. The inhibition was 23% in assay [2] and -3% in assay [3]. The result in assay [5], in assay [6], in assay [7] and in assay [8] was inactive.

Turning to `S=C(NN=Cc1ccccn1)Nc1ccc2c(c1)OCCO2`, the growth inhibition was 33% in assay [1] and 82% (active) in assay [4]. Also, the inhibition is 55% (active) in assay [2] and 6% in assay [3]. The outcome in assay [5], in assay [6], in assay [7] and in assay [8] was inactive.

For the compound `CCC(=O)Nc1cc(=O)[nH]c2nc(-c3ccc(Cl)cc3)nn12`, the results for the growth inhibition in assay [1] and in assay [4] were 62% (active) and 84% (active), respectively. Further, the inhibition in assay [2] was 3%; in assay [3], -11%. For the same compound, the result in assay [5], in assay [6], in assay [7] and in assay [8] was inactive.

On to `CCOC(=O)N[C@@H]1CN[C@@H](C#Cc2cc3c(Nc4ccc(OCc5cccc(F)c5)c(Cl)c4)ncnc3s2)C1`, for which the values for the growth inhibition in assay [1] and in assay [4] were 13% and 86% (active), respectively. Besides, the results for the inhibition in assay [2] and in assay [3] were 8% and -3%, respectively. Besides, the outcome in assay [5], in assay [6], in assay [7] and in assay [8] was inactive.

Regarding `Cc1nnsc1C(=O)Nc1cccc(-c2csc(-c3nc4ccccc4[nH]3)c2)c1`, the growth inhibition in assay [1] is 50% (active); in assay [4], 94% (active). The inhibition is 51% (active) in assay [2] and 8% in assay [3]. For the same compound, the outcome in assay [5], in assay [6], in assay [7] and in assay [8] was inactive.

For the compound `Oc1ccccc1-c1nc2cccnc2n1CCc1cccc(C(F)(F)F)c1`, the growth inhibition was 36% in assay [1] and 93% (active) in assay [4]. Besides, the inhibition in assay [2] was 4%; in assay [3], -1%. Besides, the result in assay [5], in assay [6], in assay [7] and in assay [8] was inactive.
